Screens (PubChem BioAssay)
The list is not random: actives were taken first. Their share in the collection is about 27%.
sEH inhibitor: inhibitors of human soluble epoxide hydrolase; P34913; recombinant human sEH enzymatic activity assay; inhibition, % at 2 µM; 91,000 compounds, 0.34% hits; AID 707; in the data active = inhibition above about 80%
sEH act: activators of human soluble epoxide hydrolase | P34913 | 91,000 compounds, 0.04% hits | purified human sEH enzymatic activity, activator screen | AID 717 | activation, % at 2 µM; in the data active = activation above about 37%
CYP2C19 inhib: human CYP2C19 inhibition | P33261 | CYP2C19 Supersomes, luciferin-H EGE luminescence, 30 min | inhibition, % at 5 µM | 96,000 compounds, 21% hits;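 active = CYP2C19 inhibition above a set limit at 5 µM in the primary screen, cut at about 50% in these data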
CYP2C9 inhib: blocks human cytochrome P450 2C9. CYP2C9 Supersomes, luciferin-H conversion, luminescence. inhibition, % at 5 µM. P11712. AID 777. 96,000 compounds, 20% hits;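 active = blocking of liver enzyme CYP2C9 beyond about 50% at 5 µM, limit read from the data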
Target sequence (P11712 whole entry, looked up): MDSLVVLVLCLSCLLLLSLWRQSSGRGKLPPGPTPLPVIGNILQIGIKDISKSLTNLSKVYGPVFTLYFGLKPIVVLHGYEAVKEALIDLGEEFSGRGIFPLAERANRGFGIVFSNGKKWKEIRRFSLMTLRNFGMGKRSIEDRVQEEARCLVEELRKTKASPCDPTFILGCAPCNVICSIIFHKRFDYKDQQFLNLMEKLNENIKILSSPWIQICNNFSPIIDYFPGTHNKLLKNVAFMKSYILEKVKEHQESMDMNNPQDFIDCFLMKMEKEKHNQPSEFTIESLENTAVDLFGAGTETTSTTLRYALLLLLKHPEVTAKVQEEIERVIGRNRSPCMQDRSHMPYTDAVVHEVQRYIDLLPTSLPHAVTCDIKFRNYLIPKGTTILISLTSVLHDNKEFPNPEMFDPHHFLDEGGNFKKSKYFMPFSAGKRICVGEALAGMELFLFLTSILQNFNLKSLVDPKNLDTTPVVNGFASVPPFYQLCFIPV
CYP2C9 act: activators of human CYP2C9. recombinant CYP2C9, luciferin-H conversion, luminescence; hits give high values; factor 1 = untreated enzyme, 0 = blocked. activation factor at 5 µM. 96,000 compounds, 1.4% hits. AID 1024;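 active = activation factor of 2 or more for CYP2C9 at a 5 µM dose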
CYP2C19 act: increases human CYP2C19 enzyme activity | P33261 | activation factor at 5 µM | 96,000 tested, under 10 active | AID 1025 | recombinant CYP2C19, luciferin-H EGE luminescence; hits give high values; 0 = fully inhibited enzyme, 1 = untreated enzyme;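 active = activation factor of at least 2 at 5 µM in the primary screen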
Each line names hits and unclear results; the compound was inactive in the other large screens.

N#C/C=C1/NC(=O)c2ccccc2S1	CYP2C9 inhib 62.4 (no result: sEH inhibitor, sEH act)
Cc1ccc(SC/C(O)=C(\C#N)c2nc3ccccc3n2C)cc1	CYP2C9 inhib 50.0
C=CCC1(O)C(=O)Nc2ccccc21 (stereo not drawn)	none
CON/C=C(\C=Nc1ccc(Cl)cc1)c1ncc(C(F)(F)F)cc1Cl	none
CCCCNC(=O)c1onc(CSc2ccc(C)c(C)c2)c1C(=O)O	CYP2C9 inhib 82.8
O=C(Cc1ccc(-n2c(=S)[nH]c3ccccc3c2=O)cc1)N1CCC(N2CCCCC2)CC1	CYP2C9 inhib 92.0
COc1ccc(OC)c(NC(=O)Cc2coc3cc(C)cc(C)c23)c1	CYP2C19 inhib 75, CYP2C9 inhib 55
COc1ccccc1C(=O)Nc1ccc(C(=O)O)cc1	none (no result: CYP2C19 inhib, CYP2C9 inhib, CYP2C9 act, CYP2C19 act)
CCOC(=O)Cn1c(=O)c(-c2ccccc2NC)nc2ccccc21	none
O=C(NCc1ccco1)c1ccc(COCC(F)(F)F)cc1	none
CCN(CC)c1nc(=S)nc(NC(C)(C)C)[nH]1	none
COc1ccccc1NC(=O)c1ccc(NC(=O)CSc2nnnn2C)cc1	none
C(#Cc1ccc(C#CCN2CCOCC2)cc1)CN1CCOCC1	none (no result: sEH inhibitor, sEH act)
Cc1cccc(NC(=O)CCNS(=O)(=O)c2cccc3nsnc23)c1	CYP2C19 inhib 66.7 (no result: sEH inhibitor, sEH act)
Cc1ccc(S(=O)(=O)c2c(N)n(CCCO)c3nc4ccccc4nc23)cc1	CYP2C19 inhib 92, CYP2C9 inhib 92
CC1CCOC2(O1)C(=O)N(CN1CCN(c3cccc(Cl)c3)CC1)c1ccccc12 (stereo not drawn)	none
N#CC(=C1CCCC1)c1nc(-c2ccccc2O)cs1	CYP2C19 inhib 72 (no result: sEH inhibitor, sEH act)
CSc1nc(-c2ccco2)cc(C(F)(F)F)c1C#N	none (no result: CYP2C19 inhib, CYP2C9 inhib, CYP2C9 act, CYP2C19 act)
Cc1cc(C)c(OCCCCNCc2ccccc2)c(Cl)c1	none
CC1=CC(C)(C)Nc2ccc(OC(=O)c3cccnc3)cc21	CYP2C19 inhib 71.4
Cc1oc(-c2ccc(Cl)cc2)nc1CSCC(=O)NCCCN1CCOCC1	none
c1ccc(CN2CCOCC2)cc1	none
C=CCn1c(SCC(=O)NCCC2=CCCCC2)nc2ccc(Cl)cc2c1=O	CYP2C9 inhib 56
NNC(=O)Cn1c(SCc2ccccc2)nc2ccccc21	CYP2C19 inhib 96
CCCCSc1nc(SCC(=O)NCc2ccco2)c2c3c(sc2n1)COC(C)(CC)C3 (stereo not drawn)	CYP2C9 inhib 51.4
O=C(O)CC(NC(=O)COc1ccc(Cl)cc1Cl)C(=O)O (stereo not drawn)	none
Cc1nn(-c2ccccc2)c2c1C1(C(=O)Nc3ccccc31)N1C(=N2)Sc2ccccc21 (stereo not drawn)	none (no result: sEH inhibitor, sEH act)
Cc1ccccc1OC(C)c1nc(-c2ccccc2)no1 (stereo not drawn)	CYP2C19 inhib 70, CYP2C9 inhib 73
Cc1ccc2[nH]c3c(c2c1)CCc1cn[nH]c1-3	CYP2C19 inhib 70, CYP2C9 inhib 88
CCOC(=O)C1C(=O)NC(SCC(N)=O)=C(C#N)C1c1ccccc1OCC (stereo not drawn)	CYP2C19 inhib 76.5 (no result: sEH inhibitor, sEH act)
O=C(NC12CC3CC(CC(C3)C1)C2)N1CCC(O)(c2ccc3c(c2)OCO3)CC1	sEH inhibitor 88.2
CCCCn1c(CCNC(=O)c2cccs2)nc2ccccc21	CYP2C19 inhib 63
Clc1cccc(Cl)c1-c1nnc2ccc(N3CCOCC3)nn12	CYP2C19 inhib 52, CYP2C9 inhib 68
Cc1cc(Cl)ccc1Oc1nc(-c2ccc(F)cc2)ccc1C#N	none
CC(=O)c1cccc(NC(=O)Cc2ccc3c(c2)CCCC3)c1	CYP2C9 act 2.6
CSc1nc2ccc3nc(NC(=O)C4COc5ccccc5O4)sc3c2s1 (stereo not drawn)	none
O=C(COc1ccc(S(=O)(=O)NCc2ccccc2)cc1)NCC1CCCO1 (stereo not drawn)	none
CNC(=O)c1ccc(-c2sc3nc(N4CCOCC4)c4c(c3c2N)CC(C)(C)OC4)o1	CYP2C9 inhib 52
N#Cc1c2n(c3c(=O)n(Cc4ccccc4)cnc13)CCCC2	CYP2C19 inhib 97.7, CYP2C9 inhib 81.9
Cc1ccc(C(C)C)c(OCC(=O)c2c(O)c3ccccc3oc2=O)c1	none (no result: CYP2C19 inhib, CYP2C9 inhib, CYP2C9 act, CYP2C19 act)
COc1ccc(C2=Nn3c(nnc3-c3cccnc3)SC2)cc1	none (no result: CYP2C19 inhib, CYP2C9 inhib, CYP2C9 act, CYP2C19 act)
O=c1[nH]c2ccc(S(=O)(=O)NCc3ccccn3)cc2s1	none (no result: sEH inhibitor, sEH act)
CCC(=O)N1CCN(c2ccc(NC(=O)c3c(F)c(F)c(OC)c(F)c3F)cc2)CC1	none
O=C(NC1CCCCCCC1)C1CCC(CNc2c(N3CCCC3)c(=O)c2=O)CC1 (stereo not drawn)	none (no result: sEH inhibitor, sEH act)
COc1ccc(C2NC(=O)C(C)S2)cc1 (stereo not drawn)	none
CCOC(=O)C1CCN(C(=O)Cc2c(C(=O)O)n(CC)c3ccccc23)CC1	none (no result: sEH inhibitor, sEH act)
Cc1cc(OCc2nn[nH]n2)c2c(C)c(Cc3ccccc3)c(=O)oc2c1	CYP2C19 inhib 80.1, CYP2C9 inhib 98.2
CCOc1cc(C(=O)Nc2c3c(nn2C(C)(C)C)CS(=O)C3)cc(OCC)c1OCC (stereo not drawn)	none (no result: CYP2C19 inhib, CYP2C9 inhib, CYP2C9 act, CYP2C19 act)
COc1ccc(C(=O)NCc2ccc(C)cc2)cc1S(=O)(=O)N1CCCc2ccccc21	CYP2C19 inhib 67.1, CYP2C9 inhib 74.1
CCC(CC)=N/N=C/c1c(O)n(CC)c2cc(C3=NNC(=O)CC3)ccc12	none (no result: CYP2C19 inhib, CYP2C9 inhib, CYP2C9 act, CYP2C19 act)
CSc1nc2ccc(S(=O)(=O)N(C)C)cc2s1	CYP2C19 inhib 86
NS(=O)(=O)c1cccnc1Nc1ccc(Cl)c(Cl)c1	none
CC(=O)Nc1ccc(NC(=O)CCCCCN2C(=O)c3ccccc3C2=O)cc1	CYP2C9 inhib 92
O=S(=O)(c1ccc2ccccc2c1)N1CCC(c2nc(-c3ccncc3)no2)CC1	none (no result: CYP2C19 inhib, CYP2C9 inhib, CYP2C9 act, CYP2C19 act)
COc1ccc(C2=CC(=O)OC3(CCCCC3)O2)cc1	CYP2C19 inhib 95, CYP2C9 inhib 88
CCOc1cc(NC2CS(=O)(=O)CC2O)c(OCC)cc1NC(=O)c1ccccc1 (stereo not drawn)	none
COc1ccc(N2CCN(C(=O)c3ccc(NS(=O)(=O)c4ccc(F)cc4)cc3)CC2)cc1	CYP2C9 inhib 90.6
COC(=O)c1c(-c2ccncc2)csc1NC(=O)c1ccoc1C	CYP2C19 inhib 93.7, CYP2C9 inhib 74.3
Cc1ccc(S(=O)(=O)c2c(N)n(CCC(C)C)c3nc4ccccc4nc23)cc1	none
COC(=O)C1=C(C)N(CC(C)C)C(=O)C1	CYP2C19 inhib 71
COc1cccc(CNC(=O)Cc2c(C(=O)O)[nH]c3ccccc23)c1	CYP2C9 inhib 52
COC(=O)C1=C(C(=O)c2ccc(C)cc2)C(c2ccc(O)c(OC)c2)n2nnnc2N1 (stereo not drawn)	CYP2C9 inhib 68.8
Cc1cc(C)n2nc(SCC(=O)N(C)c3ccccc3)nc2n1	none
Cc1ccccc1Cn1nc(C)c(NC(=O)c2noc3c2CC(C(C)(C)C)CC3)c1C (stereo not drawn)	none
CC(=O)c1ccc(NS(=O)(=O)c2ccccc2)cc1	CYP2C19 inhib 61.1, CYP2C9 inhib 78.7
O=c1cc(-c2ccccc2)nc2nc(COc3ccccc3)[nH]n12	none
